NPC1 promoter act – activates the NPC1 promoter. Potency, µM (highest dose often 9.22 µM), for inactives: at the highest dose activation, usual class: activators. Huh7 NPC1 promoter luciferase reporter, 24 h. AID 485313. 320,000 compounds, 2.4% hits; also: % of control where 0% means no effect; nearly all actives have a fitted effect of over 60% in size
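Luminescence read-out of NPC1 promoter-driven luciferase in stably transfected Huh7 cells; compounds delivered in DMSO and left 24 h at 37C, 5% CO2, qHTS titration format.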
SMN2 splice up – enhancers of SMN2 splice variant expression. HEK293 SMN2-luciferase splicing reporter, luminescence, 30-36 h. 210,000 compounds, 2.8% hits. AID 1458. Potency, µM (highest dose often 46.1 µM), for the others: top-dose activity change, positive = activation, most hits filed as activators; also: % of control where 0% means no effect; nearly all actives have a fitted effect of over 55% in size
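HEK293 cells carry an SMN2 minigene-luciferase reporter in which exon 7 inclusion puts luciferase in frame. Cells were seeded at 2000 cells/well, attached for 10-12 hours, then exposed to compounds for 30-36 hours at 37C before ONE-Glo luminescence.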
ELG1 genotoxic – induces genotoxicity in HEK293T cells with luciferase-tagged ELG1 | HEK293T ELG1-luciferase reporter, luminescence, 16 h | Potency, µM (series often up to 46 µM), for inactives: at the top dose activity change, positive = activation, most hits filed as activators | 330,000 compounds, 1.3% hits | AID 504466; also: % of control where 0% means no effect; nearly all actives have a fitted effect of over 60% in size
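DMSO vehicle served as control against compound-treated ELG1-luciferase HEK293T cells; exposure lasted 16 hr at 37 °C and 5% CO2, followed by ONE-Glo luminescence detection after 30 min.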
Rab9 promoter act – activates the Rab9 promoter; Potency, µM (series often up to 9.22 µM), for the others: at the top dose activation, negative = inhibition, usual class: activators; Huh7 Rab9 promoter-luciferase reporter, luminescence, 24 h; 320,000 compounds, 2.8% hits; AID 485297; also: % of control where 0% means no effect; nearly all actives have a fitted effect of over 60% in size
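Luciferase signal after 10 min detection reagent at ambient indicates Rab9 promoter upregulation; stably transfected Huh7 cells were treated 24 h with compound in DMSO at 37 °C, 5% CO2.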
FLuc counter – counter-screen for miR-21 project: firefly luciferase inhibitors or activators. AID 588342. Potency, µM (titrated, usually from 57.5 µM), for inactives: at the top dose activity change, negative = inhibition, actives largely listed as inhibitors. purified FLuc, Km substrates, luminescence inhibition. P08659. 360,000 compounds, 6.9% hits;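 also: plate controls were vehicle for no effect and reference inhibitor for full effect; nearly all actives have a fitted effect of over 55% in size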
Target sequence (P08659 whole entry, looked up): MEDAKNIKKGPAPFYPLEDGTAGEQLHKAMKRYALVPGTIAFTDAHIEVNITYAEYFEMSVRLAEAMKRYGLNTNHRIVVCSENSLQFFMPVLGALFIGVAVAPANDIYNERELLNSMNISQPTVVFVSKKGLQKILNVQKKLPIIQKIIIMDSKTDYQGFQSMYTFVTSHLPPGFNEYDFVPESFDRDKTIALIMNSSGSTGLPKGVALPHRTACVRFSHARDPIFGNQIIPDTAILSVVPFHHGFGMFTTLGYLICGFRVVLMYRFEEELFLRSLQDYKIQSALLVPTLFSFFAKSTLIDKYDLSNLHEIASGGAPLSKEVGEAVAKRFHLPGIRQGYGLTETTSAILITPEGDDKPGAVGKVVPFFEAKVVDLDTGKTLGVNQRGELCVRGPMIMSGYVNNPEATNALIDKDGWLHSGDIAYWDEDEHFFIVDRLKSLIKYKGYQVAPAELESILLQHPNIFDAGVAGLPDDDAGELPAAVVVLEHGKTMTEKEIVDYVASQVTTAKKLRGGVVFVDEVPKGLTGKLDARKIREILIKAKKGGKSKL
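Purified P. pyralis luciferase (10nM final) with 10uM D-luciferin and 10uM ATP (Km levels) in 50mM Tris acetate pH 7.5, 10mM Mg acetate, 0.01% Tween-20, 0.05% BSA; qHTS 6-point titration, ~60 µM downward; luminescence read.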
ELG1 DNA repair – ELG1-dependent DNA repair inhibition. HEK293T ELG1-luciferase reporter, luminescence, 16 h; DNA damage induced by 5-fluorouridine. Potency, µM (titrated, usually from 46.1 µM), without a hit: at the highest dose activity change, negative = inhibition, actives largely listed as inhibitors. 330,000 compounds, 2.3% hits. AID 504467; also: % is scaled to controls: 0 for no effect and ±100 for the full control effect; nearly all actives have a fitted effect of over 55% in size
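Overnight (16 hr) co-exposure of 2,000 cells/well to 5-fluorouridine and compound at 37 °C preceded detection. Luciferase was quantified via ONE-Glo luminescence; loss of signal denotes inhibition.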
* hit, by the source's call; [ ] = remark or other dose. Hits are enriched below; roughly 9.3% of the tested compounds scored in any of these assays. Calls follow the shape of the dose curve; as a rule, active = well fitted curve in the direction sought with a large enough effect; inconclusive = small, poorly fitted or top-dose-only effect, or another doubt; inactive = no such curve, though single readings can be large; an effect the other way counts as inactive or inconclusive. Potency is read from the fitted curve at half-maximal effect.

CCN(CC)c1ccc(/C=N/NC(=O)c2ccc([N+](=O)[O-])cc2)cc1 was read as NPC1 promoter act -3%, ELG1 genotoxic 6%, Rab9 promoter act 3%, FLuc counter 8% and ELG1 DNA repair -8%.
`CC(C)CN1CCCC2(CCN(S(=O)(=O)c3ccccc3)CC2)C1` gave SMN2 splice up 5%.
Screening O=C(CCN1C(=O)/C(=C/c2ccc(Cl)cc2)SC1=S)Nc1cccnc1 returned NPC1 promoter act 3%, ELG1 genotoxic -2%, Rab9 promoter act -6%, FLuc counter -1% and ELG1 DNA repair 7%.
For Clc1cccc(-c2nnc(CN3CCN(c4ccccn4)CC3)o2)c1 the results were SMN2 splice up 12% and FLuc counter -7%.
CCCCC(NC(=O)Cc1c(C)c2cc3c4c(oc3cc2oc1=O)CCCC4)C(=O)O (stereo unspecified) was read as NPC1 promoter act -1%, ELG1 genotoxic 2%, Rab9 promoter act 6%, FLuc counter 19µM* and ELG1 DNA repair 20%.
CC(=O)c1ccc(N2Cc3ccccc3C2=NC(=O)c2cccs2)cc1 was read as NPC1 promoter act inconclusive, SMN2 splice up 14µM*, ELG1 genotoxic inconclusive, Rab9 promoter act inconclusive, FLuc counter inconclusive and ELG1 DNA repair inconclusive.
Screening COc1ccc(CCNC(=O)CSCc2nc(-c3cccc(C)c3)oc2C)cc1OC returned SMN2 splice up -27% and FLuc counter -16%.
Screening O=C(NCCc1nnc2ccc(NCC3CCCO3)nn12)c1ccccc1 (stereo unspecified) returned NPC1 promoter act -2%, SMN2 splice up -4%, ELG1 genotoxic 3%, Rab9 promoter act -3%, FLuc counter 0% and ELG1 DNA repair 5%.
O=C(c1ccc2c(=O)n(C3CCCC3)c(=S)[nH]c2c1)N1CCCCCC1 was read as NPC1 promoter act -29%, SMN2 splice up -4%, ELG1 genotoxic -10%, Rab9 promoter act -38%, FLuc counter -11% and ELG1 DNA repair 1.8µM*.
O=C(COC(=O)C1CC1)Nc1nc(-c2ccc(F)c(F)c2)cs1 was read as NPC1 promoter act 10%, ELG1 genotoxic inconclusive, Rab9 promoter act 21%, FLuc counter -14% and ELG1 DNA repair inconclusive.
`COc1ccc(Br)cc1/C=C/C(=O)Nc1ccc(C)cc1` gave NPC1 promoter act 24%, SMN2 splice up -16%, ELG1 genotoxic -8%, Rab9 promoter act 15%, FLuc counter -22% and ELG1 DNA repair 21µM*.
Screening CC(=O)Nc1ccc(SCC(=O)Nc2ccc3c(c2)OCCO3)cc1 returned ELG1 genotoxic 8% and ELG1 DNA repair inconclusive.
For CSc1ccc(/C=N/NC(=O)c2cccs2)cc1 the results were NPC1 promoter act 2.2µM*, ELG1 genotoxic inconclusive, Rab9 promoter act 1.8µM*, FLuc counter 1.7µM* and ELG1 DNA repair inconclusive.
COc1ccccc1CNC(=O)Cc1csc(NC(=O)Nc2ccccc2OC)n1 was read as NPC1 promoter act -1%, ELG1 genotoxic -8%, Rab9 promoter act -1%, FLuc counter 6% and ELG1 DNA repair inconclusive.
COc1ccc(/C(C)=N\Nc2nc(-c3ccc(Cl)cc3)cc(C(F)(F)F)n2)cc1OC was read as NPC1 promoter act -3%, SMN2 splice up -26%, ELG1 genotoxic 0%, Rab9 promoter act -5%, FLuc counter 2% and ELG1 DNA repair 8.2µM*.
Screening Cc1ccccc1Cn1c(-c2ccc(=O)[nH]c2)nc2ccccc21 returned NPC1 promoter act -2%, ELG1 genotoxic 9%, Rab9 promoter act 2%[1.84 µM], FLuc counter 5% and ELG1 DNA repair 43%.
O=C(CCCc1nc(-c2ccco2)no1)Nc1ccccc1[N+](=O)[O-] was read as FLuc counter 7%.
`COc1cccc(OCCSc2nc3ccccc3n2CC(=O)N2CCOCC2)c1` gave FLuc counter 2%.
COc1ccc(-c2nn(-c3ccccc3)cc2C(=O)Nc2ccc(C(=O)O)cc2)cc1 was read as NPC1 promoter act 4%, ELG1 genotoxic -1%, Rab9 promoter act -2%, FLuc counter 11µM* and ELG1 DNA repair -9%.
COc1ccc2c(c1)CCC/C2=N\Nc1nc(C(=O)NN)cs1 was read as NPC1 promoter act 22%, ELG1 genotoxic 5%, Rab9 promoter act 2%, FLuc counter 1.3µM* and ELG1 DNA repair inconclusive.
For CCOC(=O)c1cc(-c2cc3ccccc3o2)n[nH]1 the results were NPC1 promoter act 10%, SMN2 splice up 18%, ELG1 genotoxic 1%, Rab9 promoter act 0%, FLuc counter 19µM* and ELG1 DNA repair 15%.
`Cc1cc(-c2ccccc2)nc(N(C)NC(=O)c2c(F)cccc2F)c1S(C)(=O)=O` gave NPC1 promoter act 14%, SMN2 splice up 7%, ELG1 genotoxic -17%, Rab9 promoter act 2%, FLuc counter 2% and ELG1 DNA repair 18µM*.
For Cc1ccc(S(=O)(=O)Nn2c(O)c(C=C3N=c4ccccc4=N3)sc2=S)cc1 the results were NPC1 promoter act 0%, ELG1 genotoxic -3%, Rab9 promoter act 2%, FLuc counter 17µM* and ELG1 DNA repair 0%.
For CCc1ccc2[nH]c3nc(SCCN4CCOCC4)nnc3c2c1 the results were NPC1 promoter act -3%, ELG1 genotoxic -6%, Rab9 promoter act 2%, FLuc counter inconclusive and ELG1 DNA repair 26µM*.
COc1ccc(-c2nnc(N(C)C(=O)c3cccnc3)s2)cc1 was read as NPC1 promoter act inconclusive, SMN2 splice up 16%, ELG1 genotoxic inconclusive, Rab9 promoter act inconclusive, FLuc counter 13µM* and ELG1 DNA repair inconclusive.
